High-throughput results (PubChem BioAssay)
Rows were chosen to be rich in hits. Some 7.9% of all compounds tested hit in one or more screens of this group.
KB-V1 cytotox: kills drug-selected multidrug resistant KB-V1 cells. KB-V1 MDR cells viability, CellTiter-Glo, 72 h. Potency, µM (highest dose often 46.1 µM), actives largely listed as cytotoxic. hit rate 3.4% among 400,000; also: % is scaled to controls: 0 for no effect and ±100 for the full control effect; nearly all actives have a fitted effect of over 60% in size
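Cells of the MDR subline KB-V1 are plated, dosed with compound at multiple concentrations, and incubated 72 h at 37 degrees C; CellTiter-Glo is then added and luminescence read after 10 min.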
KB-3-1 tox: KB-3-1 parental cell cytotoxicity; hit rate 1.4% among 400,000; KB-3-1 viability, CellTiter-Glo ATP luminescence, 72 h; Potency, µM (titrated, usually from 46.1 µM), usual class: cytotoxic; also: % is scaled to controls: 0 for no effect and ±100 for the full control effect; nearly all actives have a fitted effect of over 60% in size
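72 h, 37 °C compound treatment of KB-3-1 parental cells; CellTiter-Glo added, 10 min, luminescence read. Data corrected against DMSO-only plates and normalized before curve fitting.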
HT1080 IDH1KD tx: kills HT-1080 cells with IDH1 knockdown; hit rate 2% among 360,000; Potency, µM (titrated, usually from 46.1 µM), for inactives: at the highest dose activity, negative = toxicity, most hits filed as cytotoxic; HT-1080 IDH1 knockdown viability, ATP luminescence, 48 h;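 also: 0% = DMSO wells and -100% = cell-free medium wells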
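Assay cells: HT-1080 with IDH1 knockdown, 750 per well, RPMI/5% FBS. Exposure: 48 h at 37 °C following 2 h pre-incubation. Read: CellTiter-Glo luminescence; fitted concentration-response, curve class assigned.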
HT1080NT lethal: kills 2HG-producing HT-1080-NT fibrosarcoma cells; HT-1080-NT fibrosarcoma viability, CellTiter-Glo ATP luminescence, 48 h; hit rate 1.6% among 360,000; Potency, µM (top dose mostly 46.1 µM), inactives show at the highest dose activity, negative = less viability, usual class: cytotoxic;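 also: NT is the 2HG producing partner of a matched IDH1 knockdown line; 0% = DMSO-treated cells and -100% = media-only wells without cells; nearly all actives have a fitted effect of over 55% in size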
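Toxicity toward the 2HG-producing NT line was scored as %Activity, normalised to DMSO and no-cell wells, from CellTiter-Glo luminescence after 48 hours' treatment.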
MCF10A rereplic: inducers of DNA re-replication in MCF 10A breast cells; MCF 10A DNA re-replication, Hoechst nuclear intensity, 48 h; Potency, µM (top dose mostly 46.1 µM), for inactives: top-dose activity, positive = re-replication, actives largely listed as activators; hit rate 2.9% among 350,000; AID 624296; also: % of control where 0% means no effect; nearly all actives have a fitted effect of over 50% in size
SW480 rereplic: DNA re-replication induction in SW480 cells; SW480 DNA re-replication, Hoechst DNA content imaging, 48 h; Potency, µM (highest dose often 46.1 µM), for the others: at the highest dose re-replication activation, usual class: activators; hit rate 1.8% among 340,000; also: % of control where 0% means no effect; nearly all actives have a fitted effect of over 55% in size
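Cells (250 per well) received 23 nL compound or DMSO by pin tool and were kept 48 hr at 37 C, 5% CO2. Nuclei were then stained with Hoechst for 40 min and scanned for DNA content.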
* hit, by the source's call; i = inactive; ? = inconclusive; / = not tested or not shown. Calls follow the shape of the dose curve; as a rule, active = well fitted curve in the direction sought with a large enough effect; inconclusive = small, poorly fitted or top-dose-only effect, or another doubt; inactive = no such curve, though single readings can be large; an effect the other way counts as inactive or inconclusive. Potency is read from the fitted curve at half-maximal effect.

SMILES	KB-V1 cytotox	KB-3-1 tox	HT1080 IDH1KD tx	HT1080NT lethal	MCF10A rereplic	SW480 rereplic
Cn1c(SCC(=O)NC2CCCCC2)nnc1-c1ccccc1F	i	i	12%	1%	-20%	9.2µM*
COc1cc(-c2c(C#N)c(N)nc3c2CCCC3)ccc1O	i	i	-9%	-2%	3%	4%
COc1cc(NC(=O)Cn2nc(C(F)(F)F)c3c2CCC3)cc(OC)c1OC	i	16µM*	/	/	/	/
O=C(NCc1cccc(Cl)c1)c1ccc(NC(=O)N2CC3CCCN3c3ccccc32)cc1 (configuration not stated)	i	i	/	/	/	/
CCc1nn(CC(=O)Nc2c(C)cc(C)cc2C)c(=O)c2cc3sccc3n12	i	i	/	/	/	/
CC(C)(C)c1ccc(OCc2ccc(C(=O)N3CCOCC3)o2)cc1	26µM*	i	?	?	9%	?
CCC(C)NCCOCCOc1ccc(C)cc1Br (configuration not stated)	i	i	?	?	-1%	17%
Cc1oc(-c2ccccc2Cl)nc1CN1CCCC1c1ccc(F)cc1 (configuration not stated)	?	i	-5%	0%	2%	6%
COc1ccc2c(c1)sc1ncc(C(=O)NCc3ccc(Cl)cc3)c(=O)n12	i	i	/	/	/	/
O=C(NCCO)c1cc2c(s1)CCC2	i	i	-2%	-21%	0.25µM*	?
Cn1cc(C(=O)N/N=C/C(Br)=C\c2ccccc2)ccc1=O	i	i	-28%	-9%	?	18µM*
CN1CCCC(CN2c3ccccc3Sc3ccccc32)C1 (configuration not stated)	?	i	21µM*	?	-25%	?
COc1ccc2c(Sc3ccc(Cl)cc3)c(C(=O)NCCCN3CCCCC3)[nH]c2c1	i	i	/	/	/	/
CCOc1ccccc1NC(=S)Nc1ncccc1C	21µM*	18µM*	?	?	18µM*	?
Cc1ccc2nc(C(C)(C)C)c(Cc3cccc(Cl)c3)n2c1	i	i	?	16µM*	/	/
COCCNC(=S)N1CCN(c2nc3ccccc3s2)CC1	i	i	-1%	9%	-7%	-19%
O=C(Oc1c(Cl)cc(Cl)c2cccnc12)c1cccc([N+](=O)[O-])c1	i	15µM*	?	?	10µM*	?
CCOc1ccc2oc(C(=O)N3CCN(Cc4ccccc4)CC3)c(C)c2c1	i	i	-13%	-10%	21µM*	5%
COc1ccc(NC(=O)CSC2=C(C#N)C(c3ccco3)C(C(=O)Nc3nc4ccccc4s3)=C(C)N2)cc1 (configuration not stated)	i	?	-18%	-22%	?	9.2µM*
Cc1ccc(OCC(O)Cn2c(=N)n(CCN3CCCCC3)c3ccccc32)cc1 (configuration not stated)	23µM*	21µM*	?	16µM*	?	?
O=c1ncccn1C1OC(CO)C(O)C1O (configuration not stated)	i	i	-7%	-4%	/	/
O=C(Nc1ccc(Cl)c(Cl)c1)Nc1ccc(Br)cc1F	?	?	16µM*	?	?	/
CC(c1ccccc1)N1CCC(CNC(=S)Nc2cccc(Cl)c2)C1 (configuration not stated)	i	i	18µM*	18µM*	?	?
CCN(CC)CCOc1ccc(-c2nc3cc(Cl)ccc3s2)cc1	/	/	/	/	24µM*	19µM*
O=C(C1CCC(Cn2c(=S)[nH]c3ccccc3c2=O)CC1)N1CCN(c2ccccc2)CC1 (configuration not stated)	i	i	-26%	-3%	?	0%
SMILES	KB-V1 cytotox	KB-3-1 tox	HT1080 IDH1KD tx	HT1080NT lethal	MCF10A rereplic	SW480 rereplic
Cc1ccc(-n2cc(CNCCCn3cccn3)c(-c3cccc(C)c3)n2)cc1	?	?	?	?	?	11%
COc1ccc(CCNC(=O)CSc2ncc3c(n2)-c2cc(Cl)ccc2N(Cc2ccccc2)S3(=O)=O)cc1OC	?	i	/	/	/	/
Cc1ccccc1-c1ccc(Nc2ccc(N3CCOCC3)cc2)nn1	21µM*	i	-26%	-1%	16%	-2%
Cc1nn(C)c(C)c1NC(=O)COc1ccc(F)cc1Br	i	i	-11%	13µM*	16%	-7%
CN1CCN(C(CNC(=O)C(=O)Nc2ccccc2C#N)c2ccc3c(c2)OCO3)CC1 (configuration not stated)	i	i	/	/	/	/
CC(=O)Nc1cc(C(=O)N(C)Cc2ccco2)ccc1Sc1ccc(Cl)cc1	2.9µM*	i	-10%	-2%	?	-34%
CC(=O)c1cccc(NC(=O)c2ccc(Cl)c(S(=O)(=O)N3CCOCC3)c2)c1	i	i	/	/	/	/
Cc1ccc2nc(N3C(=O)C(O)=C(C(=O)c4ccco4)C3c3cccs3)sc2c1 (configuration not stated)	13µM*	i	?	?	21µM*	?
O=C(O)C1CCCN1S(=O)(=O)c1ccc(F)cc1 (configuration not stated)	i	i	6%	13%	3%	-39%
COc1cccc(CNc2ccc(N3CCC(C)CC3)cc2)c1OC	21µM*	21µM*	?	-26%	8%	8%
O=C(Nc1cccc(Cl)c1Cl)C1CC(=O)N(c2ccc(Br)cc2)C1 (configuration not stated)	i	i	?	?	5.8µM*	7%
COC(=O)c1ccc(NC(=O)c2nn(C)c3c2CS(=O)(=O)c2ccccc2-3)cc1	i	i	/	/	/	/
COc1cc(Br)cc(C=Nc2cccc(C(F)(F)F)c2)c1O	i	?	?	-16%	21µM*	-1%
CCS/C(N)=N/N=C/c1cc(C)ccc1O	i	i	?	-3%	8%	?
CCOc1ccc(NC(=O)CCN2CCN(c3ccccc3F)CC2)cc1	?	?	?	?	?	18µM*
O=C(COc1ccccc1C(=O)OCC(=O)N1CCOCC1)Nc1ccc(Br)cc1	/	/	3%	1%	/	/
Cc1cc(NS(=O)(=O)c2ccc3c(c2)CCC(=O)N3)ccc1F	i	i	/	/	/	/
NC(Cc1ccc(C(F)(F)F)cc1)c1csc(Nc2ccc(C(=O)c3ccccc3)cc2)n1 (configuration not stated)	23µM*	?	?	?	/	/
